From PubChem BioAssay (NCI)
This is part of a sample that, as a whole, favours compounds with a hit. Of some 83,000 tested, about 20% had one in any assay.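 Negative percent growth values reflect cell death: -40 means 40% of the cells present at the start died, and -100 means all died.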 Values without a mark were called inactive. Active and inactive are the calls of the source. The calls were made as follows: active = growth percent below 10; inactive = the rest.

Key:
Assay in all cases: NCI-60 one-dose screen, 48 h (100 = growth as untreated, 0 = no growth, -100 = all killed)
Conditions in all cases: 10 µM unless noted
EKVX NSCLC = system: EKVX NSCLC
SN12C renal = system: SN12C renal
UO-31 renal = system: UO-31 renal
TK-10 renal = system: TK-10 renal
ACHN renal = system: ACHN renal
CAKI-1 renal = system: CAKI-1 renal
A498 renal = system: A498 renal
CCRF-CEM leukemia = system: CCRF-CEM leukemia
MOLT-4 leukemia = system: MOLT-4 leukemia
SR leukemia = system: SR leukemia
RPMI-8226 leukemia = system: RPMI-8226 leukemia
OVCAR-8 ovarian = system: OVCAR-8 ovarian
OVCAR-5 ovarian = system: OVCAR-5 ovarian
OVCAR-4 ovarian = system: OVCAR-4 ovarian
SK-OV-3 ovarian = system: SK-OV-3 ovarian
IGROV1 ovarian = system: IGROV1 ovarian
OVCAR-3 ovarian = system: OVCAR-3 ovarian
HS 578T breast = system: HS 578T breast
NCI/ADR-RES ovarian = system: NCI/ADR-RES ovarian
T-47D breast = system: T-47D breast

Compound | growth (EKVX NSCLC) [%] | growth (SN12C renal) [%] | growth (UO-31 renal) | growth (TK-10 renal) [%] | growth (ACHN renal) [%] | growth (CAKI-1 renal) [%] | growth (A498 renal) [%] | growth (CCRF-CEM leukemia) | growth (MOLT-4 leukemia) | growth (SR leukemia) | growth (RPMI-8226 leukemia) | growth (OVCAR-8 ovarian) [%] | growth (OVCAR-5 ovarian) | growth (OVCAR-4 ovarian) [%] | growth (SK-OV-3 ovarian) [%] | growth (IGROV1 ovarian) | growth (OVCAR-3 ovarian) | growth (HS 578T breast) [%] | growth (NCI/ADR-RES ovarian) | growth (T-47D breast)
COc1ccc(COC(C)=O)cc1 | 113 | 124 | 97.2% | 126 | 99.1 | 105 | 88.7 | 86.4% | 107% | 112% | 103% | 106 | 98.1% | 120 | 113 | 142% | 110% | 105 | 116% | 102%
COc1cc(/C=C/c2nnc(-c3cc(-c4ccccc4)n[nH]3)o2)cc(OC)c1OC | 102 | 99.5 | 80% | 123 | 91.3 | 89.4 | 105 | 75.9% | 69% | 86.4% | 83% | 80.8 | 101% | 100 | 88.7 | 110% | 107% | 99.7 | 86.7% | 73.2%
COc1ccc(-c2nn(-c3ccccc3)cc2/C=C2\SC(=S)N(CCc3ccc(O)cc3)C2=O)cc1 | 84.6 | 81.9 | 60% | 94.2 | 87.5 | 51.2 | 62.6 | 76.5% | 68.3% | 75.8% | 70.2% | 86.5 | 99.7% | 78.7 | 98.8 | 78.6% | 94% | 79.1 | 90.3% | 56.3%
CCOc1cccc(C2CC(=O)Nc3cc4c(cc32)OCO4)c1 (stereo not given) | 83.8 | 104 | 68.6% | 86.2 | 89.7 | 64 | 66.5 | 72.7% | 78.2% | 57.5% | 71.1% | 89 | 109% | 89.9 | 86.6 | 83.4% | 82.4% | 91.6 | 82.3% | 66.9%
O=C(C(=O)N1CCOCC1)c1ccc(OC2OC(CO)C(O)C(O)C2O)cc1 (stereo not given) | 104 | 106 | 102% | 101 | 97.9 | 98.5 | 104 | 107% | 90.3% | 102% | 111% | 100 | 98.2% | 116 | 100 | 117% | 110% | 125 | 113% | 96%
Cc1[nH]n(C(N)=S)c(=O)c1N=Nc1ccc(F)c(Cl)c1 | 96.6 | 95.8 | 73.9% | 125 | 104 | 103 | 128 | -8.05% (active) | 76.9% | 80.2% | 78.2% | 91.2 | 102% | 94.9 | 280 | 102% | 88.3% | 127 | 117% | 249%
O=[N+]([O-])c1ccc(Oc2cccc(C(F)(F)F)c2)c([N+](=O)[O-])c1 | 111 | 28.2 | 28.6% | 11.2 | 42 | 20.2 | 97.8 | 14.7% | 17.1% | 5.65% (active) | 79.3% | 12.7 | 68.1% | 98.2 | 44.5 | 12.3% | 44.9% | 105 | 29.1% | 48%
O=C(Nc1ccc(Oc2ccc(NC(=O)Nc3ccc([N+](=O)[O-])cc3)cc2)cc1)Nc1ccc([N+](=O)[O-])cc1 | 17.1 | 12.1 | -4.36% (active) | 15.1 | 10.2 | 13.9 | 13 | -32% (active) | -26.4% (active) | -3.7% (active) | -53.5% (active) | 10.1 | 6.63% (active) | 34.5 | 12.8 | -13.2% (active) | 8.26% (active) | 23.3 | 8.82% (active) | 1.54% (active)
